A selection: hits, their analogues and other compounds. The true share with any hit is near 5.9%.
NR0B1 inh – DAX1 (NR0B1) inhibitors, primary screen, cell-based, HEK293, Gal4-DAX1, luciferase luminescence; HEK293 Gal4-DAX1 luciferase reporter; AID 504766, 2011; hit rate 0.99% among 340,000; Nuclear receptor subfamily 0 group B member 1 (Homo sapiens), P51843; inhibition, % at 6.75 µM;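 active means inhibition above the mean over all tested compounds plus 3 SD, cut at about 4.2% in these data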;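 further: 0% = DAX1-transfected cells with DMSO and 100% = empty-vector control cells with DMSO; inhibition shows as a rise in luminescence from relieved DAX1 repression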
Target sequence (P51843 207-470 limits assumed): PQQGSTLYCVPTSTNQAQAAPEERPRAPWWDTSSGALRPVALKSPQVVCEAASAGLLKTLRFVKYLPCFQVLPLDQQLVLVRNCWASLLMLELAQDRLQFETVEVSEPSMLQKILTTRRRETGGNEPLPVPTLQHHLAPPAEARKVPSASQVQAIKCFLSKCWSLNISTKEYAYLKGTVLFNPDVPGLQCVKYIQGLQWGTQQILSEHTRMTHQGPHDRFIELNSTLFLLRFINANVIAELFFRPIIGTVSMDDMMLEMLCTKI
HSP90 refold inh – HSP90 inhibitors, primary screen, cell lysate, luminescence | Heat shock protein HSP 90 (rabbit reticulocyte lysate; luciferase refolding) | Rabbit reticulocyte lysate, luciferase refolding luminescence, 3 h | inhibition, % at 5.6 µM | hit rate 0.91% among 290,000 | AID 1789, 2009;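 active means inhibition above the screen-wide mean plus 3 SD, computed separately per campaign, cut at about 16% in these data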;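 further: 0% = DMSO wells and 100% = 60 µM geldanamycin wells; inhibitors lower the luminescence because luciferase stays unfolded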
HSF-1 act – HSF-1 activators, primary screen, NIH3T3-HGL cells, MG132 stress, luminescence, single point; hit rate 1.7% among 300,000; AID 504408, 2011; activation, % at 9 µM; NIH3T3-HGL HSF-1 luciferase reporter, 8 h; 100% = twice DMSO control signal;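 active means mean replicate activation of at least 50% with a set share of replicates each reaching 50%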;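 further: 0% = median of the neutral control wells and 100% = twice that signal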
HSF1 inh – HSF1 inhibitors in luciferase reporter cells, primary screen, cell-based, NIH3T3, luminescence; hit rate 0.77% among 300,000; AID 2098, 2009; NIH3T3-HGL HSE-luciferase, MG132-induced, luminescence 8 h; hits give low values; activity change, negative = inhibition, % at 7.5 µM (by protocol);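 active means more than half of replicate wells show activity change below -50%, luminescence cut by over half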;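 further: luciferase reports HSF-1 transcriptional activity via heat shock element; 0% = median of DMSO wells and -100% = zero luminescence signal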
AHR act – AHR activators, primary screen, cell-based, luminescence, luciferase reporter, human; Aryl hydrocarbon receptor (Homo sapiens), P35869; AHR-responsive luciferase reporter cells; hit rate 2.5% among 320,000; activation, % at 5 µM; in the data active means activation above about 47%;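 further: 0% = vehicle wells and 100% = reference agonist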
GAA850 FXN act – FXN promoter activators, primary screen, cell-based, luciferase luminescence, HEK293 lucGAA850 | HEK293 lucGAA850 FXN promoter luciferase reporter, 24 h; percent of 10 µM SAHA response | activation, % at 6 µM | hit rate 0.56% among 360,000 | AID 540364, 2011;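 active means activation above the average of all compounds screened plus 3 SD, cutoff fixed separately per campaign, cut at about 7.5% in these data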;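 further: 0% = DMSO wells and 100% = 10 µM SAHA wells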
Active calls of the source: *.

How did O=C(CC1SC(N2CCCC2)=NC1=O)Nc1ccc(C(=O)Nc2ncccc2O)cc1 (stereo unspecified) do in these assays?
NR0B1 inh: 3; HSF-1 act: -17; HSF1 inh: -9; AHR act: 5; GAA850 FXN act: 6

What do the screens show for `O=C(O)C1=CCCc2ccc(F)cc21`?
NR0B1 inh: 1; GAA850 FXN act: 0

What do the screens show for `N#CC1=C(N)Oc2c(O)cc3ccccc3c2C1c1ccsc1` (stereo unspecified)?
NR0B1 inh: -2; HSP90 refold inh: -3; HSF-1 act: 71*; HSF1 inh: 42; AHR act: 4; GAA850 FXN act: 0

Results for Cc1ccc(C(=O)Nc2nc3ccccc3n2CCN2CCCC2)cc1 ?
NR0B1 inh: 1; HSP90 refold inh: 5; HSF-1 act: 34; HSF1 inh: 16; AHR act: 47*; GAA850 FXN act: 5

How did O=C(CCCN1C(=O)c2cccc3cccc(c23)C1=O)Nc1ccon1 do in these assays?
HSP90 refold inh: -3; HSF-1 act: 113*; HSF1 inh: 49; AHR act: -3; GAA850 FXN act: 2

What do the screens show for `O=C(NNC(=O)C12CC3CC(CC(C3)C1)C2)c1ccccc1[N+](=O)[O-]`?
NR0B1 inh: 0; HSP90 refold inh: -5; HSF-1 act: -7; HSF1 inh: 1; AHR act: 0; GAA850 FXN act: 2

What do the screens show for `Cc1ccc(NC(=O)CSc2ncc3ccccn23)cc1`?
NR0B1 inh: -1; HSP90 refold inh: 0; HSF-1 act: 22; HSF1 inh: 14; AHR act: 6; GAA850 FXN act: 0

What do the screens show for `NS(=O)(=O)c1cccc(NC(=O)Nc2ccccc2)c1`?
NR0B1 inh: 2; HSP90 refold inh: 0; HSF-1 act: 2; HSF1 inh: -6; AHR act: 8; GAA850 FXN act: -1

How did COc1ccc(N2CCN(C(=O)c3cc4c(s3)-c3ccccc3OC4)CC2)cc1 do in these assays?
NR0B1 inh: 0; HSP90 refold inh: -1; HSF-1 act: -2; HSF1 inh: -1; AHR act: 0; GAA850 FXN act: 0

How did NC(=O)c1ccc(NC(=O)Nc2ccc3c(c2)OCO3)cc1 do in these assays?
NR0B1 inh: 0; HSP90 refold inh: 2; HSF-1 act: 58*; HSF1 inh: 16; AHR act: 39; GAA850 FXN act: 5

How did Cc1ccc2[nH]c(=O)c(-c3nc4ccccn4c3NCc3ccco3)cc2c1 do in these assays?
NR0B1 inh: 1; HSP90 refold inh: -5; HSF-1 act: 38; HSF1 inh: 11; AHR act: 48*; GAA850 FXN act: 4

What do the screens show for `O=[N+]([O-])c1ccc(NCc2ccncc2)cc1`?
NR0B1 inh: 4.6*; HSP90 refold inh: -3; HSF-1 act: 30; HSF1 inh: -2; AHR act: 0; GAA850 FXN act: 0

What do the screens show for `Cc1ccc(NC(=O)CCNC(=O)c2ccco2)cc1`?
NR0B1 inh: 1; HSP90 refold inh: -2; HSF-1 act: 6; HSF1 inh: -1; AHR act: 23; GAA850 FXN act: 3

What do the screens show for `CCc1ccc(OCC(=O)N/N=C/c2cc([N+](=O)[O-])ccc2N2CCCCCC2)cc1`?
NR0B1 inh: -2; HSP90 refold inh: 4; HSF-1 act: -1; HSF1 inh: 8; AHR act: -1; GAA850 FXN act: 3

Results for O=C(/C=C/c1ccc(Br)cc1)c1ccc(NC(=O)c2ccco2)cc1 ?
NR0B1 inh: 1; HSP90 refold inh: 0; HSF-1 act: 49; HSF1 inh: 18; AHR act: 48*; GAA850 FXN act: 1

How did COc1ccc(-c2csc(NC(CO)c3nc4ccccc4n3CCOCCO)n2)cc1 (stereo unspecified) do in these assays?
NR0B1 inh: -1; HSF-1 act: -1; HSF1 inh: 10; AHR act: 33; GAA850 FXN act: 3

High-throughput results from PubChem.
